The values below come from PubChem BioAssay AID463173 (ICCB-Longwood Screening Facility, Harvard Medical School, 2010).

Molecules are shown by their SMILES. Hit rate of the full screen: of about 52,000 compounds, about 4,300 (8.3%) were called active. This excerpt belongs to a sample that is enriched for actives. Unmarked numbers belong to inactive results. No stated cut-off is given here; in the data, active means survival mostly below about 52% (no sharp cut-off); inactive means mostly above about 56%.

The test has as its system DeltatarO mutant. Kind of test: growth inhibition of S. aureus wild type versus tarO mutant, primary screen, teichoic acid synthesis inhibitors, RN4220, OD600 (AID 463173). Conditions: OD600, 18 h, stronger effect = lower value, screened at 18.75 µg/mL (by protocol).
With `CCOc1ccccc1Nc1sc(C(=O)c2ccccc2)c(N)c1S(=O)(=O)c1ccc(C)cc1`, the survival was 92%.

For the compound `CCOc1ccc(/C=C/c2nc(C#N)c(NC(C)CC)o2)cc1` (stereo not drawn), the survival was 68%.

Regarding `COc1ccc(OC)c(NC(=O)C2CCN(S(=O)(=O)c3ccc(C)cc3)CC2)c1`, the survival is 50%.

For the compound `Cc1ccccc1CN1CCc2nc(N3CCN(c4ncccn4)CC3)ncc2C1`, the survival was 88%.

For `Cc1c(C(=O)N2CCCCC2)c(S(=O)(=O)NCc2ccc(N(C)C)cc2)c(C)n1C`, the survival was 120%.

Turning to `CCc1nn(CC(=O)NCc2ccc(C)cc2)c(=O)c2cc3occc3n12`, the survival is 105%.

For the compound `COc1cccc(CNC(=O)c2ccc(-c3nc(CS(=O)(=O)c4ccccc4)c(C)o3)cc2)c1`, the survival is 72%.

For the compound `COc1cc2nc(NCc3ccc(C)cc3)n3nc(-c4ccccc4)nc3c2cc1OC`, the survival is 61%.

As for `COc1ccc(OC(C)C(=O)NCc2nc(-c3cccc(C)c3)no2)cc1` (stereo not drawn), the survival was 61%.

In the case of `CC(Oc1ccccc1)C(=O)Nc1ccccc1C(=O)OCc1cc(=O)n2nc(C(C)C)sc2n1` (stereo not drawn), the survival was 83%.

On to `CCc1ccc(CNC(=O)Cn2c(-c3cccs3)cc3cc(F)ccc32)cc1`, for which the survival was 119%.

`O=C(Nc1sc2c(c1C(=O)NCc1ccco1)CCCC2)c1cc(=O)c2ccccc2o1`: the survival was 43% (active).

As to `COc1cc2c(-c3cc(Br)ccc3O)nc3c(c(C)nn3-c3ccccc3)c2cc1OC`, the survival is 77%.

Turning to `Clc1cccc(N2CCN(c3nc4ccccc4n4cnnc34)CC2)c1`, the survival is 62%.

Turning to `COc1ccc(CNC(=O)C2CCC(CNS(=O)(=O)c3ccc4c(c3)CCCC(=O)N4)CC2)cc1` (stereo not drawn), the survival is 87%.

As for `COc1ccc(-n2nc(C(=O)NCc3ccc(F)cc3)c3c4ccccc4n(C)c3c2=O)cc1`, the survival is 88%.

Regarding `Cc1oc(-c2ccc(Cl)cc2)nc1Cn1c(=O)cc(C)c2c(C)nn(-c3cccc(F)c3)c21`, the survival is 82%.

Take `Cc1ccc2oc(-c3ccc(C)c(NC(=O)c4ccc(-c5ccccc5[N+](=O)[O-])o4)c3)nc2c1`: the survival is 68%.

As to `N#C/C(=C/Nc1cccc2ccccc12)c1nc2ccccc2o1`, the survival was 54%.

On to `Cc1ccc(-n2nc3c(=O)n(C(C)C(=O)O)nc(C)c3c2C)cc1` (stereo not drawn), for which the survival was 101%.

For the compound `COc1ccc(Cl)cc1NC(=O)CCn1c(=O)oc2ccccc21`, the survival is 40% (active).

In the case of `Cc1ccccc1Cn1nnc2c(=O)[nH]c(C3CCCN(C(=O)c4ccc(F)cc4)C3)nc21` (stereo not drawn), the survival is 114%.

`COc1ccccc1CNC(=O)CCCn1c(=O)c2ccccc2n(CC(=O)Nc2c(C)cc(C)cc2C)c1=O`: the survival was 166%.

As for `O=C(Nc1nc2n(n1)C(c1ccccc1)C=C(c1ccccc1)N2)c1ccccc1` (stereo not drawn), the survival is 109%.

On to `CNS(=O)(=O)c1cn(CC(=O)N2CCN(c3ccc(OC)cc3)CC2)cc1S(=O)(=O)NC`, for which the survival is 69%.

For `COCCNC(=O)c1c(NC(=O)c2cc(=O)c3cc(Cl)ccc3o2)sc2c1CCCC2`, the survival was 49%.

Consider `CCN(CC)S(=O)(=O)c1nnc(NC(=O)COc2ccc(C)cc2)s1`, for which the survival is 88%.

Consider `Cc1ccc(NC(=O)/C(C#N)=C\c2ccc(Cl)cc2Cl)cc1C`, for which the survival was 29% (active).

Take `CCN(CC)S(=O)(=O)c1nnc(NC(=O)COc2ccc(Cl)cc2)s1`: the survival was 87%.

Turning to `COc1ccc(Cn2ccc3nc(C)c(C(=O)Nc4ccc(OC(F)(F)F)cc4)cc3c2=O)cc1`, the survival was 92%.

With `COc1ccc(-c2nnn3c2nc(NCc2ccccc2)c2ccccc23)cc1`, the survival is 89%.

On to `Cc1cc(C)c(NC(=O)CN(c2ccccc2)S(=O)(=O)N(C)C)c(C)c1`, for which the survival is 66%.

Take `Cc1ccc(Cn2cnc3nc4c(cc3c2=O)CCCC4)cc1`: the survival was 81%.

Take `Cc1ccccc1C(=O)NCc1nc(-c2ccc(Cl)cc2)no1`: the survival is 47% (active).

`CN(Cc1ccccc1)C(=O)c1cc2c(s1)-c1ccc(Cl)cc1SC2`: the survival was 86%.

Regarding `CN(C)c1ccc(C(CNC(=O)c2ccccc2Cl)N2CCc3ccccc32)cc1` (stereo not drawn), the survival is 37% (active).

For `COC(=O)c1ccccc1NC(=O)C1(c2cccs2)CCOCC1`, the survival was 83%.

As to `CC(C)NC(=O)C1CCN(C(=O)c2cc3sccc3n2Cc2ccc(Cl)cc2)CC1`, the survival is 65%.

Take `COc1cccc(NC(=O)CSc2nc(=O)n(Cc3ccco3)c3c2CCC3)c1`: the survival was 90%.

Take `COc1ccc(-c2c3c(=O)n(C)c(=O)n(C)c3c3n2-c2ccccc2NC3c2ccccc2OC)cc1` (stereo not drawn): the survival is 74%.

For the compound `CCOC(=O)CSc1nc2cc3c(cc2c(=O)n1CCCC(=O)NCCc1ccc(OC)c(OC)c1)OCO3`, the survival is -2% (active).

As to `COC(=O)CN1C(=O)CSc2ccc(S(=O)(=O)Nc3cccc(C)c3)cc21`, the survival is 101%.

Regarding `CCOc1ccc(CC(=O)NCC(c2cccs2)S(=O)(=O)c2ccc(F)c(C)c2)cc1` (stereo not drawn), the survival was 67%.

In the case of `O=C(CS(=O)(=O)Cc1ccccc1)Nc1ccc2c(c1)OCO2`, the survival is 69%.

`Fc1ccc(Nc2nc(Nc3ccc(F)cc3)nc(N3CCOCC3)n2)cc1`: the survival is 87%.

In the case of `COc1ccc(C(=O)Nc2ccccc2C(=O)NC(C(=O)O)C(C)C)cc1` (stereo not drawn), the survival was 84%.

For the compound `CCc1ccc(C2C(C(=O)Nc3ccccc3)=C(C)Nc3c(C(=O)Nc4ccc(C)cc4)cnn32)cc1` (stereo not drawn), the survival is 17% (active).

Consider `COc1ccc(-c2cn3nc(N4CCC(C(=O)NCc5ccc(F)cc5)CC4)sc3n2)cc1`, for which the survival was 88%.

In the case of `CC1CCc2c(sc3nnn(CCCCOc4ccc(Cl)cc4)c(=O)c23)C1` (stereo not drawn), the survival is 107%.

With `CCOC(=O)c1c(NC(=O)COc2cccc(C(F)(F)F)c2)sc2c1CCC(C)C2` (stereo not drawn), the survival is 68%.

On to `Cc1nc2ccc(C(=O)N3CCN(Cc4ccccc4)CC3)cc2[nH]1`, for which the survival is 104%.

Take `CC1=C(c2ccc(Cl)cc2)S(=O)(=O)N=C1N1CCN(c2cccc(C)c2)C(C)C1` (stereo not drawn): the survival was 89%.

With `CCC1Oc2ccc(C)cc2N(CC(=O)NCc2ccc(F)cc2)C1=O` (stereo not drawn), the survival is 70%.

Take `COc1ccccc1N1CCN(C(=O)c2cc(-c3ccc(C)c(F)c3)on2)CC1`: the survival is 66%.

As to `Cc1ccc(-c2nc3ccccc3[nH]2)cc1NC(=O)COc1ccccc1[N+](=O)[O-]`, the survival is 60%.

Turning to `Cc1ccc(-c2c3c(=O)n(C)c(=O)n(C)c3c3c(C(F)(F)F)nc4ccccc4n23)cc1`, the survival was 77%.

Take `COc1ccc(-c2nnc(SCC#N)o2)cc1`: the survival was 74%.

For the compound `O=C(Nc1cccc(Cl)c1)C1CCN(c2nc3ccccc3nc2C(F)(F)F)CC1`, the survival was 70%.

Take `CCOC(=O)/C(C)=C1\NC(C)(C)Cc2ccccc21`: the survival was 92%.

On to `CCCSc1nc(=O)c2c(n1C)NC(=O)CC2c1cccc(F)c1F` (stereo not drawn), for which the survival was 54% (active).

Consider `CCOC(=O)c1ccc(NC(=O)c2csc3c2CCCC3)cc1`, for which the survival is 36% (active).

Turning to `Cc1ccccc1CSCc1ccc(C(=O)NCCc2ccccc2)o1`, the survival was 83%.

In the case of `COc1ccc(OC)c(NC(=O)c2cc(=O)c3c(C)cc(C)cc3o2)c1`, the survival was 42% (active).

Take `COc1cccc(C(=O)Nc2nc3nc(C)c(Cc4ccccc4)c(=O)n3[nH]2)c1`: the survival was 104%.

With `CCOc1ccc(C(=O)NCCc2csc(-c3cccnc3)n2)cc1`, the survival is 81%.

As to `O=C(c1ccc(F)cc1)n1nc(-c2cccnc2)nc1NCc1ccccc1`, the survival is 71%.

On to `CN(Cc1ccccc1)C(=O)CSc1c2c(nc3ccc(Cl)cc13)CCCC2`, for which the survival was 0% (active).

In the case of `Cc1nn(CC(=O)Nc2ccccc2C(F)(F)F)c(=O)c2cccn12`, the survival is 93%.

With `c1ccc(-c2nnc(SCc3cccnc3)o2)cc1`, the survival was 54% (active).

On to `Cc1ccccc1-c1noc(-c2ccc(N3CCCC3)c([N+](=O)[O-])c2)n1`, for which the survival was 65%.

Regarding `Cc1ccc(-c2nnc(SCC(=O)N3CCCc4ccccc43)o2)cc1`, the survival was 63%.

With `O=C(Nc1cc(-c2nc3cc(Cl)ccc3o2)ccc1Cl)c1ccco1`, the survival was 41% (active).

Turning to `CCN(CC)c1cc(C)c2cc(NC(=O)c3ccccc3Cl)ccc2n1`, the survival is 55%.

For `CCOC(=O)c1cc(S(=O)(=O)N2CCN(c3ccccc3OC)CC2)[nH]n1`, the survival was 122%.

Consider `Cc1ccc(-n2ncc3c(=O)n(Cc4cccc(Cl)c4)cnc32)cc1C`, for which the survival was 91%.

Regarding `Cc1ccc(N2CC(NC(=O)Cc3cccs3)CC2=O)cc1C` (stereo not drawn), the survival is 25% (active).

For `CCCN1c2cccc3cccc(c23)S1(=O)=O`, the survival was 101%.

For the compound `Cc1ccc(S(=O)(=O)C(CNS(=O)(=O)c2cc(F)ccc2F)c2cccs2)cc1` (stereo not drawn), the survival was 64%.

Take `CC(=O)Nc1ccccc1-c1nc2ccccc2n(C(C)C(=O)Nc2cccc(C)c2C)c1=O` (stereo not drawn): the survival is 100%.

Take `COc1ccc(C(=O)CSc2nc(C)cc(C)c2C(=O)Nc2ccccc2C)cc1`: the survival is 51%.

As to `O=C(Nc1cc2c(cc1C(=O)c1ccccc1Cl)OCCO2)c1ccccc1`, the survival is 113%.

For `Cn1c(=O)c2c(-c3ccccc3)n3c4ccccc4nc(-c4ccccc4)c3c2n(C)c1=O`, the survival is 82%.

With `O=C(c1ccccc1Cl)n1cc(Cl)cn1`, the survival was 95%.

With `CC1C(=O)CCNC1c1ccccc1` (stereo not drawn), the survival is 65%.

`COCCCN1C(=O)c2[nH]nc(-c3ccccc3O)c2C1c1ccc(OCc2ccccc2)cc1` (stereo not drawn): the survival is 8% (active).

Consider `Cc1ccc(NC(=O)c2ccc(CN3CC(=O)N4CCCCC4C3=O)cc2)cc1C` (stereo not drawn), for which the survival is 77%.

With `Cc1ccc(CCNC(=O)c2sc3ncccc3c2-n2c(C)ccc2C)cc1`, the survival is 64%.

As to `CCc1nc(C)cn1S(=O)(=O)c1ccc(Cl)c(Cl)c1OC`, the survival was 71%.

For the compound `Cc1ccccc1CN1c2ccccc2-c2nc(SCC(=O)NCCc3ccccc3)ncc2S1(=O)=O`, the survival was 66%.

In the case of `COc1cccc(-c2nnc(-c3ccccc3NC(=O)c3ccc(F)cc3F)o2)c1`, the survival is 78%.

As for `CSc1ncc(C(=O)NCc2ccc(C)cc2)c(C)n1`, the survival is 69%.

With `Cc1cc(NC(=O)CCc2nc3cccnc3n2-c2ccccc2)ccc1Br`, the survival is 31% (active).

Take `COc1ccc(CNC(=O)c2cc3c(=O)n(Cc4ccco4)ccc3nc2C)c(OC)c1`: the survival was 67%.
